Results taken from PubChem BioAssay (EPA / NIEHS).
Several values for one entry are separate records, joined by “and”; a condition that tells them apart may be missing. Equal entries are not always repeated. More than one record can exist for a structure, and the calls need not agree. Activity calls are given as the source filed them. The calls were made as follows: active = hit-call score of the fitted dose curve at least 0.9, where 1 is the maximum; inactive = score below 0.9.

Biological target: Hypoxia-inducible factor 1-alpha (Homo sapiens) (UniProt Q16665)
Test: ATG_HIF1a_CIS: Attagene CIS-FACTORIAL HepG2 Assay for human Hypoxia Inducible Factor 1 (HIF1A) (AID 2282951)
Conditions: HepG2 Attagene cis-factorial HIF1a reporter transcription; actives raise or lower the signal
Protocol: ATG_CIS is a cell-based, multiplexed-readout assay that uses HepG2, a human liver cell line, with measurements taken at 24 hours after chemical dosing in a 24-well plate.ATG_HIF1a_CIS is one of 52 assay component(s) measured or calculated from the ATG_CIS assay. It is designed to make measurements of mRNA induction, a form of inducible reporter, as detected with fluorescence intensity signals by Reverse transcription polymerase chain reaction (RT-PCR) and Capillary electrophoresis technology.Data from the assay component ATG_HIF1a_CIS was analyzed into 1 assay endpoint. This assay endpoint, ATG_HIF1a_CIS, was analyzed with bidirectional fitting relative to DMSO as the negative control and baseline of activity. Using a type of inducible reporter, measures of mRNA for gain or loss-of-signal activity can be used to understand the reporter gene at the transcription factor-level as they relate to the gene HIF1A. Furthermore, this assay endpoint can be referred to as a primary readout, because this assay has produced multiple assay endpoints where this one serves a reporter gene function. To generalize the intended target to other relatable targets, this assay endpoint is annotated to the dna binding intended target family, where the subfamily is basic helix-loop-helix protein.
Human liver HepG2 cells are transiently transfected with multiple reporter transcription units (MRTUs) in 6-well plates using FuGene 6 reagent (Roche; 3 ml FuGene/1 mg DNA). The MRTU constructs are regulated by a cis-regulating element (promoter). […] A major difference between the CIS and TRANS system is that in CIS activities of endogenous TFs are measured, whereas the TRANS assay evaluates changes in activities of exogenous, chimeric NR-Gal4 proteins. […] At the end of 24 hour incubation, total RNA was isolated using TriZol reagent (Invitrogen). The isolated RNA is then reverse-transcribed using oligo(dT) primer and Mo-MLV reverse transcriptase (Invitrogen) with DNAse I (Ambion) treatment for 30 min. The one-tenth of the produced cDNA was amplified by PCR using Taq DNA polymerase (Invitrogen) and two reporter sequence-specific primers. The PCR products were fluorescently labeled by primer extension with 6-arboxyfluorescein (6-FAM) 5'-labeled reporter sequence-specific primer (2 min at 95 C, 20 s at 68 C and 10 min at 72 C) and these products were digested with 5U of HpaI (New England Biolabs) for 2h at 37 C. The fragments were purified using Qiaquick PCR columns (Qiagen), analyzed on an ABI 3130xL genetic analyzer (Applied Biosystems) with peak positions identified by using a set of X-rhodamine (ROX)-labeled MapMarker1000 molecular weight standards (BioVentures). The raw capillary electrophoresis data was processed using Attagraph software (Attagene).

Sequence of Hypoxia-inducible factor 1-alpha (Homo sapiens) (Q16665 whole entry, looked up): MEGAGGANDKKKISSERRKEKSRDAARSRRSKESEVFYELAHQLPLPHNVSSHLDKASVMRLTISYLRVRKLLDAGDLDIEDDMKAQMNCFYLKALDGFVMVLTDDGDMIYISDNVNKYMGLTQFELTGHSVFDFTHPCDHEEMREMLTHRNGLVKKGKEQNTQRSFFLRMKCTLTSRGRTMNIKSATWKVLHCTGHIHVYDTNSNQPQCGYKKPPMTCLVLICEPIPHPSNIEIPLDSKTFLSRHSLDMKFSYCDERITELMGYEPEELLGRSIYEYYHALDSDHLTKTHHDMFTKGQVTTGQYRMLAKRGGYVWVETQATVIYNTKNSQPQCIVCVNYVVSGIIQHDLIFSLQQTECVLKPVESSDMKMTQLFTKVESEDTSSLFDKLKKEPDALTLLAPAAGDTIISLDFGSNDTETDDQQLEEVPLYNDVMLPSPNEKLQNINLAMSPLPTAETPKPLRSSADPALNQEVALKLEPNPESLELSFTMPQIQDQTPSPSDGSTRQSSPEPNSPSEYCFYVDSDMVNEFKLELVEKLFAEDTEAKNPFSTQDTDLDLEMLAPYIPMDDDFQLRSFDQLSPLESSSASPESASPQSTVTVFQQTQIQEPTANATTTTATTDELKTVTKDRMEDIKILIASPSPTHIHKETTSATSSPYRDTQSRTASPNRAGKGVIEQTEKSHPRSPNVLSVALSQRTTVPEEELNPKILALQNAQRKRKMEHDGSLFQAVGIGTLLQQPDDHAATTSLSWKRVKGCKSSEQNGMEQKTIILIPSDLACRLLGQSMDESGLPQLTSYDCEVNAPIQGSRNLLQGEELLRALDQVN

Row | Compound | outcome | AC50
1 | NC(=O)NC(N)=O | inactive | 
2 | CCOC(=O)COC(=O)c1ccccc1C(=O)OCC | inactive | 
3 | CCCCC1CCCCC(=O)O1 (stereo not given) | inactive | 
4 | CC(=O)CCC=C(C)CCC=C(C)C | inactive | 
5 | CCCC1CCC(=O)CC1 | inactive | 
6 | C=C(C)C(=O)OCCN(C)C | inactive | 
7 | CCOC(=O)C=Cc1ccccc1 | inactive | 
8 | O=C1OC2(c3ccc(O)cc3Oc3cc(O)ccc32)c2ccccc21 | inactive | 
9 | C=C(C)C(=O)OCCC(C)OC(=O)C(=C)C (stereo not given) | inactive | 
10 | COc1ccc(OC)cc1 | inactive | 
11 | O=C(O)c1ccccc1O | inactive | 
12 | CC(C)(C)C1CCC(O)CC1 (stereo not given) | inactive | 
13 | Brc1cc(Br)cc(Br)c1 | inactive | 
14 | CC(C)(O)CCc1ccccc1 | inactive | 
15 | O=S(=O)(O)CCCN1CCOCC1 | inactive | 
16 | O=S1(=O)CC(Cl)(Cl)C(Cl)(Cl)C1 | inactive | 
17 | CC(C)(C)c1cc(CCC(=O)OCCSCCOC(=O)CCc2cc(C(C)(C)C)c(O)c(C(C)(C)C)c2)cc(C(C)(C)C)c1O | inactive | 
18 | CCCCCCCCCCO[C@@H]1O[C@H](CO)[C@@H](O)[C@H](O)[C@H]1O | inactive | 
19 | CCCC(O)C(CC)CO (stereo not given) | inactive | 
20 | CCC(=O)OCC=Cc1ccccc1 | inactive | 

Row | Compound | outcome | AC50
21 | NNC(=O)OCc1ccccc1 | inactive | 
22 | OCCN1CCOCC1 | inactive | 
23 | CCC(C)(C)C1CCC(OC)CC1 (stereo not given) | inactive | 
24 | CC(=O)Oc1c(C)c(C)c2c(c1C)CC[C@@](C)(CCC[C@H](C)CCC[C@H](C)CCCC(C)C)O2 | inactive | 
25 | CCCCCCOC(C)=O | inactive | 
26 | CC1=CC(C)C(C=O)C(C)C1 (stereo not given) (tested in a mixture with another compound) | inactive | 
27 | C1=COCCC1 | inactive | 
28 | S=c1[nH][nH]c(=S)s1 | inactive | 
29 | CCOc1ccc(NC(C)=O)cc1 | inactive | 
30 | O=C(O)c1cccc(Cl)n1 | inactive | 
31 | CCCCCCCCCC(=O)OCC | inactive | 
32 | C#C[C@]1(O)CC[C@H]2[C@@H]3CCc4cc(O)ccc4[C@H]3CC[C@@]21C | inactive | 49 µM (active) and 67.4 µM (active)
33 | N=C1N=C(N)c2ccccc21 | inactive | 
34 | CC(C)CCCC(C)(C)O | inactive | 
35 | c1ccc2c(c1)-c1ccc3ccc4cccc5cc-2c1c3c45 |  | 16.6 nM (active)
36 | Nc1ccc(O)c(N)c1 | inactive | 
37 | C/C=C(\C)C(=O)OC/C=C(\C)CCC=C(C)C | inactive | 
38 | CC(CCO)CC(C)(C)C (stereo not given) | inactive | 
39 | CC1=CC(O)CC(C)(C)C1 (stereo not given) | inactive | 
